Data from PubChem BioAssay (Tox21).
Records with an inconclusive call do not appear. Active and inactive are the calls of the source. The call rests on the fitted dose curve.

experiment: p53 small molecule agonists, cell-based qHTS assay with human liver microsomes: qHTS cell viability counter screen (AID 1963579); conditions: p53RE-bla HCT-116 viability, ATP luminescence, 16 h, HLM; series mostly up to 66 µM; activity change, negative = cytotoxicity: at the top concentration; further: nearly all actives have a fitted effect of over 45% in size
Excerpt: National Center for Advancing Translational Sciences [NCATS]
Division of Preclinical Innovation [DPI]
U.S. Environmental Protection Agency [EPA]
National Institutes of Environmental Health Sciences [NIEHS]
National Toxicology Program [NTP]
U.S. Food and Drug Administration [FDA]
p53, a tumor suppressor protein, is activated following cellular insult, including DNA damage and other cellular stresses. The activation of p53 regulates cell fate by inducing DNA repair, cell cycle arrest, apoptosis, or cellular senescence. The activation of p53, therefore, is a good indicator of DNA damage and other cellular stresses. […] The activation of the reporter gene under culture conditions can be detected by fluorescence intensity. This cell line was used to screen the Tox21 10K compound library in the condition of presence of human liver microsomes and to identify agonists that activate the p53 signaling pathway after in vitro metabolic activation (Ooka et al., Archive of Toxicology 96:1975-1987, 2022).
Tox21 Assay Protocol Summary:
The p53RE-bla cells were dispensed at 4,000cells/3ul/well in 1536-well black-clear bottom plates. After the assay plates were incubated at 37 C, 5% CO2 incubator for 5 hours, 23 nL of compounds dissolved in DMSO, positive controls or DMSO only was transferred to the assay plate. Following compound addition, 3 uL of human liver microsomes (XenoTech, Kansas City, KS) at final concentration of 0.5 mg/mL and 1uL of B-Nicotinamide adenine dinucleotide 2'-phosphate (NADPH) at final concentration of 0.5 mg/mL were transferred to the assay plate. The plates were incubated at 37 C for 16 hours. 1 uL of LiveBLAzer detection mixture was added to each well and the plates were incubated at room temperature in the dark for 2 h. Fluorescence intensity at 460 and 530 nm emission and 405 nm excitation were measured by an Envision plate reader. For cell viability readout that measures cytotoxicity, 4 ul/well of CellTiter-Glo reagent was added into the assay plates using a Flying Reagent Dispenser. After 30 min incubation at room temperature, the luminescence intensity in the plates was measured using a ViewLux plate reader.
On the % scale 0 is the no-effect control and ±100 the full control effect; potency means the concentration at half of the fitted maximal effect.

Q: Which “activity change, negative = cytotoxicity” value does the source give for `CN(C)Cc1cc(C(C)(C)C)c(O)c(C(C)(C)C)c1` here?
A: 0.492% (inactive)

Q: Which “activity change, negative = cytotoxicity” value does the source give for `CC(C)(C)C(=O)c1ccccc1` here?
A: 2.21% (inactive)

Q: With `Cc1ccc(O)c([C@H](CCN(C(C)C)C(C)C)c2ccccc2)c1` as the compound, how does the “activity change, negative = cytotoxicity” value read?
A: 8.86% [at 30.3 µM] (inactive)

Q: Which “activity change, negative = cytotoxicity” value does the source give for `CC(=O)c1ccc2c(c1)Cc1ccccc1-2` here?
A: -1.26% (inactive)

Q: For `COC(=O)[C@@H]1CC2=CC(=O)CC[C@]2(C)[C@@]23O[C@@H]2C[C@@]2(C)[C@@H](CC[C@@]24CCC(=O)O4)[C@H]13`, which “activity change, negative = cytotoxicity” value is on record?
A: -2.75% [at 30.3 µM] (inactive)

Q: Which “activity change, negative = cytotoxicity” value does the source give for `CC(C)c1ccccc1C(C)C` here?
A: -5.52% (inactive)

Q: For `CNC(=O)C(c1ccccc1)c1ccccc1`, which “activity change, negative = cytotoxicity” value is on record?
A: 5.1% (inactive)

Q: Which “activity change, negative = cytotoxicity” value does the source give for `CS(=O)(=O)CCNCc1ccc(-c2ccc3ncnc(Nc4ccc(OCc5cccc(F)c5)c(Cl)c4)c3c2)o1` here?
A: -12.3% [at 30.3 µM] (inactive)

Q: For `Nc1ccc2ccccc2c1S(=O)(=O)O`, which “activity change, negative = cytotoxicity” value is on record?
A: -0.371% (inactive)

Q: With `CCCCOCC(C)OCC(C)O` (stereo not given) as the compound, how does the “activity change, negative = cytotoxicity” value read?
A: 1.32% (inactive)

Q: With `CCC(=O)c1ccc2c(c1)N(CCCN(C)C)c1ccccc1S2` as the compound, how does the “activity change, negative = cytotoxicity” value read?
A: 1.19% [at 30.3 µM] (inactive)

Q: Which “activity change, negative = cytotoxicity” value does the source give for `CC(O)C1CCCCC1` (stereo not given) here?
A: 2.47% (inactive)

Q: With `CCCc1ccc(OCC(=O)N2CCN(C(=O)COc3ccc(CCC)cc3OC)CC2)c(OC)c1` as the compound, how does the “activity change, negative = cytotoxicity” value read?
A: -3.43% [at 30.3 µM] (inactive)

Q: With `CC(=O)OCC(=O)[C@@]1(O)CC[C@H]2[C@@H]3CCC4=CC(=O)CC[C@]4(C)[C@H]3C(=O)C[C@@]21C` as the compound, how does the “activity change, negative = cytotoxicity” value read?
A: -8.07% [at 30.3 µM] (inactive)

Q: Which “activity change, negative = cytotoxicity” value does the source give for `C[C@@]12CCC[C@H]1[C@@H]1CC[C@H]3C[C@@H](O)CC[C@]3(C)[C@H]1CC2` here?
A: 7.36% [at 30.3 µM] (inactive)

Q: For `CC(Oc1c(Cl)cccc1Cl)C1=NCCN1` (stereo not given), which “activity change, negative = cytotoxicity” value is on record?
A: -21.2% [at 30.3 µM] (inactive)

Q: For `c1ccc(C(O[C@@H]2CCCN(CCc3ccc4c(c3)OCO4)C2)c2ccccc2)cc1`, which “activity change, negative = cytotoxicity” value is on record?
A: -10.9% (inactive)

Q: For `C=CC(=O)[O-].C=CC(=O)[O-].[Zn+2]`, which “activity change, negative = cytotoxicity” value is on record?
A: 19.9% (inactive)

Q: With `CCOC(C)OCC` as the compound, how does the “activity change, negative = cytotoxicity” value read?
A: 0.227% (inactive)

Q: Which “activity change, negative = cytotoxicity” value does the source give for `O=C(OCC(O)CO)c1ccccc1Nc1ccnc2cc(Cl)ccc12` (stereo not given) here?
A: -10.6% [at 30.3 µM] (inactive)

Q: Which “activity change, negative = cytotoxicity” value does the source give for `O=C(c1ccc(O)c(O)c1)c1ccc(O)cc1O` here?
A: -2.35% (inactive)

Q: For `COC(=O)[C@]1(C)CCC[C@@]2(C)[C@H]1CC=C1C=C(C(C)C)CC[C@@H]12`, which “activity change, negative = cytotoxicity” value is on record?
A: 5.44% (inactive)

Q: Which “activity change, negative = cytotoxicity” value does the source give for `Nc1ccn([C@@H]2O[C@H](CO)[C@@H](O)C2O)c(=O)n1` (stereo not given in full) here?
A: -15.6% (inactive)

Q: For `NC(=O)c1nc(-c2cccc(-c3cc(F)ccc3OCC(F)(F)C(F)(F)F)c2)n[nH]1`, which “activity change, negative = cytotoxicity” value is on record?
A: 1.42% (inactive)

Q: For `O=C(O)/C=C/c1ccc(O)c(O)c1`, which “activity change, negative = cytotoxicity” value is on record?
A: 0.383% (inactive)

Q: With `CCOC(=O)/C=C(C)/C=C/C=C(C)/C=C/c1c(C)cc(OC)c(C)c1C` as the compound, how does the “activity change, negative = cytotoxicity” value read?
A: -1.5% [at 30.3 µM] (inactive)

Q: Which “activity change, negative = cytotoxicity” value does the source give for `CC1(C)O[C@@H]2C[C@H]3[C@@H]4C[C@H](F)C5=CC(=O)C=C[C@]5(C)[C@H]4[C@@H](O)C[C@]3(C)[C@]2(C(=O)CO)O1` here?
A: -2.71% [at 30.3 µM] (inactive)

Q: For `Cc1cc(=O)oc2cc(N(C)C)ccc12`, which “activity change, negative = cytotoxicity” value is on record?
A: 0.623% (inactive)

Q: Which “activity change, negative = cytotoxicity” value does the source give for `Brc1ccccc1-c1ccccc1` here?
A: 5.69% (inactive)

Q: Which “activity change, negative = cytotoxicity” value does the source give for `CC(C)(c1ccccc1)c1ccccc1` here?
A: 1.92% (inactive)

Q: Which “activity change, negative = cytotoxicity” value does the source give for `C=CC[N+]1([C@H]2C[C@H]3[C@@H]4CC[C@H]5C[C@H](OC(C)=O)[C@@H](N6CCCCC6)C[C@]5(C)[C@H]4CC[C@]3(C)[C@H]2OC(=O)CC)CCCCC1` here?
A: 13.4% [at 30.3 µM] (inactive)

Q: Which “activity change, negative = cytotoxicity” value does the source give for `CCCCCCCCCCC1CO1` (stereo not given) here?
A: -10.9% (inactive)

Q: With `Cc1nnc(SCC2=C(C(=O)O)N3C(=O)[C@@H](NC(=O)Cn4cnnn4)[C@H]3SC2)s1` as the compound, how does the “activity change, negative = cytotoxicity” value read?
A: 7.46% [at 30.3 µM] (inactive)

Q: For `O=C(NO)C1(NS(=O)(=O)c2ccc(Oc3ccc(F)cc3)cc2)CCOCC1`, which “activity change, negative = cytotoxicity” value is on record?
A: 0.623% (inactive)

Q: With `COCCOC` as the compound, how does the “activity change, negative = cytotoxicity” value read?
A: -13% (inactive)

Q: With `CO[C@H]1C=CO[C@@]2(C)Oc3c(C)c(O)c4c(O)c(c5c(c4c3C2=O)=NC2(CCN(CC(C)C)CC2)N=5)NC(=O)/C(C)=C\C=C/[C@H](C)[C@H](O)[C@@H](C)[C@@H](O)[C@@H](C)[C@H](OC(C)=O)[C@@H]1C` as the compound, how does the “activity change, negative = cytotoxicity” value read?
A: -13.5% (inactive)

Q: With `CC(=O)CCC1=C(C)CCCC1(C)C` as the compound, how does the “activity change, negative = cytotoxicity” value read?
A: 8.01% (inactive)

Q: For `Oc1ccccc1F`, which “activity change, negative = cytotoxicity” value is on record?
A: 2.43% (inactive)

Q: With `COC(=O)C(C)=O` as the compound, how does the “activity change, negative = cytotoxicity” value read?
A: 1.48% (inactive)

Q: Which Potency does the source give for `CCCCCCOc1cc(C)c(O)c(C)c1C` here?
A: 26 µM (active)
